From the supplement of paper PMC11732987, “Enantioselective OTUD7B fragment discovery through chemoproteomics screening and high-throughput optimisation” (Communications Chemistry, 2025)

What was measured:
Experiment in all cases: log2 ratio of Biotin-Ahx-Ub-VS probe labelling (fragment/DMSO); higher = less target engagement (more negative = stronger competition), active = hit call of the paper (q ≤ 0.05, log2 ratio ≤ -1)
Conditions in all cases: compound concentration: 200 uM; treatment time: 3 h
OTUD6B = target: T1, OTUD6B (UniProt Q8N6M0)
T1 sequence (whole entry): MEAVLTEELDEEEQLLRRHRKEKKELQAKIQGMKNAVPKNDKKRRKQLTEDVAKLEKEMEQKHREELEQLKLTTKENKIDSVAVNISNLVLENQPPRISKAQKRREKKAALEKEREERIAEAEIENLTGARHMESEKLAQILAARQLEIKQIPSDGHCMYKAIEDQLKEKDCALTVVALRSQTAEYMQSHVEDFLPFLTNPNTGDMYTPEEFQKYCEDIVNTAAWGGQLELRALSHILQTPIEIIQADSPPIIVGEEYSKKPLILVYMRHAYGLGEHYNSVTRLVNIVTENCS
In short: (§1)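 Global-median-normalised Spectronaut label-free quantities were compared by unpaired t-test, and values are average log2 ratios of fragment over vehicle. Only proteins with ≥2 unique peptides were used. HEK293T lysate (495 µg per sample) was treated in triplicate with fragment at 200 µM or vehicle for 3 h and then with Biotin-Ahx-Ub-VS at 0.5 µM final for 1 h. Labelled DUBs were then NeutrAvidin-enriched, digested with LysC and trypsin, and run by diaPASEF LC-MS/MS.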

OTUD7B = target: T2, OTUD7B (UniProt Q6GQQ9)
T2 sequence (whole entry): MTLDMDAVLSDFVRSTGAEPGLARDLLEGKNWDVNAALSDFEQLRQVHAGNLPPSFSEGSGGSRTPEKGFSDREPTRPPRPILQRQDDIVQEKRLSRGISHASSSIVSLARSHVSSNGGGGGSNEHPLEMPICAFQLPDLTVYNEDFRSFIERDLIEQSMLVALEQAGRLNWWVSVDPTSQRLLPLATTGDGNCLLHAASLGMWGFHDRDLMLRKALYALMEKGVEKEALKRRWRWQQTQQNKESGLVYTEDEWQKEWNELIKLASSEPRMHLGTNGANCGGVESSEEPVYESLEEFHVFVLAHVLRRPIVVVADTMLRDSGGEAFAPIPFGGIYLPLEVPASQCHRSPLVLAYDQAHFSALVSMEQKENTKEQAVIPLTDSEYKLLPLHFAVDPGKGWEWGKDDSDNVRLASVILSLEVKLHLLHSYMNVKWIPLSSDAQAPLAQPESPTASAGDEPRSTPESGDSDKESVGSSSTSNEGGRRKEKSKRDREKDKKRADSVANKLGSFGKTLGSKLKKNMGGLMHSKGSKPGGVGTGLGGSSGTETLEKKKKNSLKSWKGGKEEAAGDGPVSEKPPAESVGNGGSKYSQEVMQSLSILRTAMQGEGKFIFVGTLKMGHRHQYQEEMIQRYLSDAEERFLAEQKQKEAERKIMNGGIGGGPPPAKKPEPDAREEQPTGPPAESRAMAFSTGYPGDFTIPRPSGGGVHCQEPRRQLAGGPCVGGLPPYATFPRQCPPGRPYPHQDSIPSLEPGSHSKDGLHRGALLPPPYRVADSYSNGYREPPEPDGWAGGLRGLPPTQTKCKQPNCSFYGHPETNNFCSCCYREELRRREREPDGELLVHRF
In short: as §1

PRPF8 = PRPF8 (UniProt Q6P2Q9)
In short: as §1

PSMD7 = target: T3, PSMD7 (UniProt P51665)
T3 sequence (whole entry): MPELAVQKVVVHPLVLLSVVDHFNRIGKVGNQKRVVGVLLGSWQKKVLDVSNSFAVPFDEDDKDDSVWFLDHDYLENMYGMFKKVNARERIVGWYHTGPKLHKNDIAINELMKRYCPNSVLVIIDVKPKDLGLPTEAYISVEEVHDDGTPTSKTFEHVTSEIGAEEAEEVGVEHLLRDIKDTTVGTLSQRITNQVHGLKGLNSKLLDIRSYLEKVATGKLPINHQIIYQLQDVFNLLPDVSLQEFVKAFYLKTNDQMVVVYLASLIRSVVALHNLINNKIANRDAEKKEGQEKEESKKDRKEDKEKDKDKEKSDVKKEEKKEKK
In short: as §1

UCHL1 = UCHL1 (UniProt P09936)
In short: as §1

UCHL3 = target: T4, UCHL3 (UniProt P15374)
T4 sequence (whole entry): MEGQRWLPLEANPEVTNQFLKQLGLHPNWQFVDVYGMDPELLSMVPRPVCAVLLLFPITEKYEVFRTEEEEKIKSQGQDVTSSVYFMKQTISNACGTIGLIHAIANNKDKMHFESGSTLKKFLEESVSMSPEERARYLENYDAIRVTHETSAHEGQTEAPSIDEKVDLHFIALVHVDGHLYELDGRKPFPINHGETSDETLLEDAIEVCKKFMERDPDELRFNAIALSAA
In short: as §1

UCHL5 = target: T5, UCHL5 (UniProt Q9Y5K5)
T5 sequence (whole entry): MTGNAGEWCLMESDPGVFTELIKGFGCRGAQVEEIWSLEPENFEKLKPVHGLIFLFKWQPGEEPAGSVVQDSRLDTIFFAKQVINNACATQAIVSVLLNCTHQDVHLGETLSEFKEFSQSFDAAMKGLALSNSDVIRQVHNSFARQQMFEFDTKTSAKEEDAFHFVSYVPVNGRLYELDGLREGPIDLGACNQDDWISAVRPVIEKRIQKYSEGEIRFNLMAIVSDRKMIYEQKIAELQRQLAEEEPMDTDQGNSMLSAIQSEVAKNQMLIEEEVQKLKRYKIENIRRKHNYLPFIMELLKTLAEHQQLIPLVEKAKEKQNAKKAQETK
In short: as §1

USP10 = USP10 (UniProt Q14694)
In short: as §1

USP15 = target: T6, USP15 (UniProt Q9Y4E8)
T6 sequence (whole entry): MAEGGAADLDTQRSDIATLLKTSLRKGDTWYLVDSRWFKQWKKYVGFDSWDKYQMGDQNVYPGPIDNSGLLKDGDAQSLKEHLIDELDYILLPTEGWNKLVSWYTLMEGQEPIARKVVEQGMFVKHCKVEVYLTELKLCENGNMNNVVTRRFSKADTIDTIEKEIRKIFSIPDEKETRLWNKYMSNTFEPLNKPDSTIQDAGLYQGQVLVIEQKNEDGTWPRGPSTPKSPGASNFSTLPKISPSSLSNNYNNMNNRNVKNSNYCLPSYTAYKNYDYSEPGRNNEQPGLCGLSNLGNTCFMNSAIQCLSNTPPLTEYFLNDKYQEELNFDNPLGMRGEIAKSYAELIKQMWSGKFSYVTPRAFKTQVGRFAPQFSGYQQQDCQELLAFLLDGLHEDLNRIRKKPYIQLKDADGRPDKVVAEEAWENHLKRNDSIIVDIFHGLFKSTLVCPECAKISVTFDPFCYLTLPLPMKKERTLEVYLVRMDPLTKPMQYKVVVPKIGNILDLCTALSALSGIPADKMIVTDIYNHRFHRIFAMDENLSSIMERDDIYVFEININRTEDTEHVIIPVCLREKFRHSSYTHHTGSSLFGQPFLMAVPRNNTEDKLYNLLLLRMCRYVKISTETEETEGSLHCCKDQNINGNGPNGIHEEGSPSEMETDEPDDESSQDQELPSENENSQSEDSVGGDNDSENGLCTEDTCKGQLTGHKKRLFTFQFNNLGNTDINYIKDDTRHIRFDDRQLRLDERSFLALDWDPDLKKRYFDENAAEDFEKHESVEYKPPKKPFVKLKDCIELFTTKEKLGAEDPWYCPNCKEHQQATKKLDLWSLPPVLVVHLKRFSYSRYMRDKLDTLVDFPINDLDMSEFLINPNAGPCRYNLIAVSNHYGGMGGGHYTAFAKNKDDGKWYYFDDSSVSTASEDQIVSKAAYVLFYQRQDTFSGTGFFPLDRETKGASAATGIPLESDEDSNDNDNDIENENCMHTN
In short: as §1

Measured: log2 ratio of Biotin-Ahx-Ub-VS probe labelling

USP10, sequence (Q14694 whole entry): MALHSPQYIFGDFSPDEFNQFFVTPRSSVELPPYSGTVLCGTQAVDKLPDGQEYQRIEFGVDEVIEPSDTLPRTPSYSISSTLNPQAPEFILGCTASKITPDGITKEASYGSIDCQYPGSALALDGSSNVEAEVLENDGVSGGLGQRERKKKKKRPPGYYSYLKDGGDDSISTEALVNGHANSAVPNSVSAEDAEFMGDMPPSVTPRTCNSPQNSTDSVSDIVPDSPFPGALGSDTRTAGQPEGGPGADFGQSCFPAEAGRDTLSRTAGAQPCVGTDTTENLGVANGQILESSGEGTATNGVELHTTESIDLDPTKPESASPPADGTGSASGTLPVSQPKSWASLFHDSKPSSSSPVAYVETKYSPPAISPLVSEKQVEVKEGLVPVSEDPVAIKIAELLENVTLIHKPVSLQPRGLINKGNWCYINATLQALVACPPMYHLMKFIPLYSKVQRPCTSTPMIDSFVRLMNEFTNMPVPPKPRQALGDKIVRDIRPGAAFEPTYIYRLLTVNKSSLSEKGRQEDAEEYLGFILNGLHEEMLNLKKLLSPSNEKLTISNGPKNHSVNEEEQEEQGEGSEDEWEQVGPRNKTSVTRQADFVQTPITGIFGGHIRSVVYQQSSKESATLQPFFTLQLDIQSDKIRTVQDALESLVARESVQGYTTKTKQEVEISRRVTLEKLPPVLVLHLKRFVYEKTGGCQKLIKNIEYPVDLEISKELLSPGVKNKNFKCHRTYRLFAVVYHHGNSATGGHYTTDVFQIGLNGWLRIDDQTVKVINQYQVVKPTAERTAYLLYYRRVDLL
UCHL1, sequence (P09936 whole entry, looked up): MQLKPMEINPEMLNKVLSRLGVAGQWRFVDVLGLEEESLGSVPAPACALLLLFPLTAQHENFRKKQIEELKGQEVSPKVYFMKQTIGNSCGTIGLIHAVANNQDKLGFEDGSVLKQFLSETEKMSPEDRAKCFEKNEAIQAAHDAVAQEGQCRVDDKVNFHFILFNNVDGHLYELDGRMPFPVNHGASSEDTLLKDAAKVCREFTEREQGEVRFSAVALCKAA

CN(Cc1nc2ccccc2[nH]1)C(=O)CCl.Cl
inactive: OTUD6B -0.0126 | OTUD7B -0.039 | PRPF8 0.00724 | PSMD7 -0.142 | UCHL1 0.185 | UCHL3 0.504 | UCHL5 -0.121 | USP10 -0.14 | USP15 -0.17
